Results reported in PubChem BioAssay (EPA / NIEHS).
Inconclusive results are not listed. Activity calls are given as the source filed them. How the source made its calls, unless noted: active means hit-call score of the fitted dose curve at least 0.9, where 1 is the maximum; inactive means score below 0.9.

Assays:
[1] = read-out: Macrophage colony-stimulating factor (MCSF), CSF1 (gene 1435); test: BSK_LPS_MCSF: BioMAP Diversity Plus: LPS Assay for Macrophage colony-stimulating factor (MCSF) Biomarker Activity (AID 2283083); conditions: primary human HUVEC with PBMC; actives raise or lower the signal
Method in brief: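 Compound is added to a human vascular primary co-culture of umbilical vein endothelium and blood mononuclear cells. After 24 h, M-CSF is quantified by ELISA. Signal changes are fitted in both directions against DMSO.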

[2] = read-out: Tissue Factor, F3 (gene 2152); test: BSK_LPS_TissueFactor: BioMAP Diversity Plus: LPS Assay for Tissue Factor Biomarker Activity (AID 2283084); conditions: primary human HUVEC with PBMC; actives raise or lower the signal
Method in brief: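 In this co-culture system of umbilical vein endothelium with PBMC, stimulated with LPS, cell-surface CD142 is detected by ELISA at 24 h. Endpoint values derive from bidirectional fitting, DMSO serving as baseline.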

[3] = read-out: Tumor necrosis factor (Homo sapiens) (UniProt P01375); test: BSK_LPS_TNFa: BioMAP Diversity Plus: LPS Assay for Tumour Necrosis Factor alpha (TNFa) Biomarker Activity (AID 2283085); conditions: primary human HUVEC with PBMC; actives raise or lower the signal
Method in brief: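 Read-out is ELISA of TNFa in primary human endothelial cell–PBMC co-cultures at 24 h after compound. Activity in either direction was fitted against DMSO.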

[4] = read-out: Vascular cell adhesion molecule 1 (VCAM1), VCAM1 (gene 7412); test: BSK_LPS_VCAM1: BioMAP Diversity Plus: LPS Assay for Vascular cell adhesion molecule 1 (VCAM1) Biomarker Activity (AID 2283086); conditions: primary human HUVEC with PBMC; actives raise or lower the signal
Method in brief: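 HUVEC + PBMC co-culture, LPS system; compound 24 h; VCAM-1 by ELISA; bidirectional fit vs DMSO control; parallel SRB (0.1%, TCA-fixed, 560 nm) for cytotoxicity.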

[5] = read-out: CD38, CD38 (gene 952); test: BSK_SAg_CD38: BioMAP Diversity Plus: SAg Assay for CD38 Biomarker Activity (AID 2283087); conditions: primary human HUVEC with PBMC; actives raise or lower the signal
Method in brief: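 Human HUVEC plus PBMC co-culture stimulated with superantigen; CD38 measured by ELISA 24 h after chemical dosing. Fluorescence read-out, bidirectional fit against DMSO; cytotoxicity tracked in parallel by SRB and Alamar Blue.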

[6] = read-out: Monocyte Chemoattractant Protein-1 (MCP1), CCL2 (gene 6347); test: BSK_SAg_MCP1: BioMAP Diversity Plus: SAg Assay for Monocyte Chemoattractant Protein-1 (MCP1) Biomarker Activity (AID 2283090); conditions: primary human HUVEC with PBMC; actives raise or lower the signal
Method in brief: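 MCP-1 levels in the endothelial–PBMC SAg co-culture were quantified by ELISA at 24 h post-dosing; both increases and decreases versus DMSO scored. Cytotoxicity monitored by SRB total protein in parallel cultures.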

[7] = read-out: E-selectin (Homo sapiens) (UniProt P16581); test: BSK_SAg_Eselectin: BioMAP Diversity Plus: SAg Assay for Eselectin Biomarker Activity (AID 2283091); conditions: primary human HUVEC with PBMC; actives raise or lower the signal
Method in brief: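 Primary human endothelial cells and peripheral blood mononuclear cells were co-cultured and exposed to chemical for 24 hours. E-selectin levels were then quantified by ELISA, with bidirectional curve fitting normalised to DMSO controls.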

[8] = read-out: Monokine induced gamma interferon (MIG), CXCL9 (gene 4283); test: BSK_SAg_MIG: BioMAP Diversity Plus: SAg Assay for Monokine induced gamma interferon (MIG) Biomarker Activity (AID 2283092); conditions: primary human HUVEC with PBMC; actives raise or lower the signal
Method in brief: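 HUVEC plus human PBMC co-culture, chemicals dosed and MIG (CXCL9) quantified by ELISA at 24 h. Bidirectional curve fitting against DMSO as negative control and baseline, so both gain and loss of signal count as activity.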

[9] = BSK_SAg_PBMCCytotoxicity: PBMC Cytotoxicity Assessment in the BioMAP Diversity Plus: SAg Assay (AID 2283093); conditions: primary human HUVEC with PBMC;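 further: PBMC viability measured as Alamar Blue reduction fluorescence at 546/580 nm; fitted both ways against DMSO so a hit may be loss or gain of signal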;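 on AC50: PBMC superantigen activated with SEB plus TSST-1 one hour after compound addition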
Method in brief: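 Compound added to 75,000 PBMC/well for 1 h; SEB and TSST-1 then added at 20 ng/mL final each; 90 h incubation; Alamar Blue 6 h; read 546/580 nm ex/em. Activity fitted bidirectionally relative to DMSO baseline.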

[10] = read-out: Interleukin-8 (IL8), CXCL8 (gene 3576); test: BSK_SAg_IL8: BioMAP Diversity Plus: SAg Assay for Interleukin-8 (IL8) Biomarker Activity (AID 2283094); conditions: primary human HUVEC with PBMC; actives raise or lower the signal
Method in brief: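 ELISA read-out of IL-8 in a primary human vascular co-culture (umbilical vein endothelium plus PBMC), taken 24 h after compound addition. Values derive from bidirectional fits against DMSO negative controls.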

[11] = BSK_SAg_Proliferation: Cell Proliferation Assessment in the BioMAP Diversity Plus: SAg Assay (AID 2283095); conditions: primary human HUVEC with PBMC;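 further: relative cell number as total protein by SRB absorbance in sub-confluent culture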
Method in brief: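 Cells (endothelium plus PBMC, human primary) were dosed with chemical, cultured 96 h, fixed in 10% TCA and stained with 0.1% SRB. Absorbance at 560 nm gave relative protein, fitted bidirectionally relative to DMSO.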

[12] = BSK_SAg_SRB: Viability Assessment in the BioMAP Diversity Plus: SAg Assay (AID 2283096); conditions: primary human HUVEC with PBMC;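 further: cells read one day after compound addition; hits may be either gain or loss of signal compared with DMSO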
Method in brief: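 Total protein by sulforhodamine B staining, 24 h after dosing, in HUVEC–PBMC co-culture; DMSO-referenced bidirectional fitting.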

[13] = read-out: CD40, CD40 (gene 958); test: BSK_SAg_CD40: BioMAP Diversity Plus: SAg Assay for CD40 Biomarker Activity (AID 2283088); conditions: primary human HUVEC with PBMC; actives raise or lower the signal
Method in brief: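 Fluorescence ELISA read-out of CD40 from umbilical vein endothelium plus peripheral blood mononuclear cells, sampled 24 h after dosing. Values come from bidirectional curve fitting with DMSO as baseline.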

[14] = read-out: CD69, CD69 (gene 969); test: BSK_SAg_CD69: BioMAP Diversity Plus: SAg Assay for CD69 Biomarker Activity (AID 2283089); conditions: primary human HUVEC with PBMC; actives raise or lower the signal;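 on AC50: cell surface CD69 protein quantified by ELISA with fluorescence detection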
Method in brief: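 HUVEC co-cultured with PBMC were dosed with chemical, and CD69 was measured by ELISA with fluorescence read-out 24 h later. Bidirectional curve fitting used DMSO as negative control and activity baseline.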

[15] = biological target: human CYP1A1, CYP1A1 (gene 1543) (UniProt P04798); test: NVS_ADME_hCYP1A1: NovaScreen (NVS) CYP450-related Enzyme Activity (ADME) Assay for human CYP1A1 (AID 2283100; active means hit-call score of the fitted dose curve at least 0.9, where 1 is the maximum)
human CYP1A1, CYP1A1 (gene 1543), sequence (P04798 whole entry, looked up): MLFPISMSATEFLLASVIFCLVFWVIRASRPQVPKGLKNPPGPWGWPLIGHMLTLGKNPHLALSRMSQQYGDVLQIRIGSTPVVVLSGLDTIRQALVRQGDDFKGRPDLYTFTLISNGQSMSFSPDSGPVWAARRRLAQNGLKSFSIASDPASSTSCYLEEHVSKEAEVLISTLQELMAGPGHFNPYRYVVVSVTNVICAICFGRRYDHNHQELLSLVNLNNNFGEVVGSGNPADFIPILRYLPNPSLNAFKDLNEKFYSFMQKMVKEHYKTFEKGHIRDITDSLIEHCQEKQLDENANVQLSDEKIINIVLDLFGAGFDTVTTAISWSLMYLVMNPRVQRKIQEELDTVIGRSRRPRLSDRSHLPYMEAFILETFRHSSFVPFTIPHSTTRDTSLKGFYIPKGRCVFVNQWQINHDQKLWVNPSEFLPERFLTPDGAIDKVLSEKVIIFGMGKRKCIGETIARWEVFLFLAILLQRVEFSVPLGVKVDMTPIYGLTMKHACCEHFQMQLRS
Method in brief: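 Compounds first went through duplicate single-concentration testing at 10 uM against purified CYP1A1. Those passing a threshold such as 30% inhibition entered singleton dose-response, highest concentration 20 uM. Signal was fluorescence measured after 1 hour.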

[16] = biological target: human CYP1A2, CYP1A2 (gene 1544) (UniProt P05177); test: NVS_ADME_hCYP1A2: NovaScreen (NVS) CYP450-related Enzyme Activity (ADME) Assay for human CYP1A2 (AID 2283102; active means hit-call score of the fitted dose curve at least 0.9, where 1 is the maximum)
human CYP1A2, CYP1A2 (gene 1544), sequence (P05177 whole entry, looked up): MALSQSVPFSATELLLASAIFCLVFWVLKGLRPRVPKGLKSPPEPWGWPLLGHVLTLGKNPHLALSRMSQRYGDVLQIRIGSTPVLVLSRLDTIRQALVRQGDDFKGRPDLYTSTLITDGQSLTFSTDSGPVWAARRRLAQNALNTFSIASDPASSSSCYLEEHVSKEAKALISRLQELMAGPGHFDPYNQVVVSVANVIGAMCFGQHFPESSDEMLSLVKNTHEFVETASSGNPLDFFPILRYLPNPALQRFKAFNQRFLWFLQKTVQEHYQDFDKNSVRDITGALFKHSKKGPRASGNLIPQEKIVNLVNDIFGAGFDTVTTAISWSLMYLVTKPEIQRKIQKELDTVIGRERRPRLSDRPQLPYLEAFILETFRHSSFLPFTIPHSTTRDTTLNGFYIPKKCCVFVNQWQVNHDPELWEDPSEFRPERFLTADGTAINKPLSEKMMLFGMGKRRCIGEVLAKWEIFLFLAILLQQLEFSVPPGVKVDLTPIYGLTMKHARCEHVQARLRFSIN
Method in brief: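 Compounds were tested at 10 uM in duplicate against recombinant CYP1A2 produced in insect cells. Enzyme activity was measured by fluorescence 0.5 h after dosing, with loss of signal versus acetonitrile control. Active compounds were re-tested in concentration series.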

[17] = biological target: human CYP2D6, CYP2D6 (gene 1565) (UniProt P10635); test: NVS_ADME_hCYP2D6: NovaScreen (NVS) CYP450-related Enzyme Activity (ADME) Assay for human CYP2D6 (AID 2283107; active means hit-call score of the fitted dose curve at least 0.9, where 1 is the maximum)
human CYP2D6, CYP2D6 (gene 1565), sequence (P10635 whole entry, looked up): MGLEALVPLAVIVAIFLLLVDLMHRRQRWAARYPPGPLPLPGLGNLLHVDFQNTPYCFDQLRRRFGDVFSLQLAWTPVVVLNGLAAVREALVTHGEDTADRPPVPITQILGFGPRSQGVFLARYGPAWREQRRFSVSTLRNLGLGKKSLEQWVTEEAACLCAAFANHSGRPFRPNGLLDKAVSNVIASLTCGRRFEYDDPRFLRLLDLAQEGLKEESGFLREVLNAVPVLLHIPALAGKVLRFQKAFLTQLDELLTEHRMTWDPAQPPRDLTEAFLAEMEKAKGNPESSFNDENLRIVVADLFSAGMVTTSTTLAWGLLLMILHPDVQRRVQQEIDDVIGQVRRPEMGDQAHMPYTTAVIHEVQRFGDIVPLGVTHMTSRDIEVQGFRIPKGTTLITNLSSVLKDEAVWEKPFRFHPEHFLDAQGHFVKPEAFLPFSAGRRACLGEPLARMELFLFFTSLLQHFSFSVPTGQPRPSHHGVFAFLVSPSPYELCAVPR
Method in brief: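 Compounds were first tested in duplicate at 10 uM against recombinant enzyme produced in insect cells, with substrate turnover measured by fluorescence after 1 hour. Decreased signal, referenced to acetonitrile vehicle, was taken as reduced enzyme activity. Active chemicals went on to concentration-response testing.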

Tumor necrosis factor (Homo sapiens), sequence (P01375 whole entry, looked up): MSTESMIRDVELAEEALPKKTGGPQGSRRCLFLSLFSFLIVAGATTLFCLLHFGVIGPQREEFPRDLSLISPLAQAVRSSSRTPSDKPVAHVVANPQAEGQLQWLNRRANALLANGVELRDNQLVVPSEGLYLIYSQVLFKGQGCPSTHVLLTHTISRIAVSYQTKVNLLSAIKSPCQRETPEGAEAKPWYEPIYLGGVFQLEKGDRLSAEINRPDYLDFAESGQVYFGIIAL
E-selectin (Homo sapiens), sequence (P16581 whole entry, looked up): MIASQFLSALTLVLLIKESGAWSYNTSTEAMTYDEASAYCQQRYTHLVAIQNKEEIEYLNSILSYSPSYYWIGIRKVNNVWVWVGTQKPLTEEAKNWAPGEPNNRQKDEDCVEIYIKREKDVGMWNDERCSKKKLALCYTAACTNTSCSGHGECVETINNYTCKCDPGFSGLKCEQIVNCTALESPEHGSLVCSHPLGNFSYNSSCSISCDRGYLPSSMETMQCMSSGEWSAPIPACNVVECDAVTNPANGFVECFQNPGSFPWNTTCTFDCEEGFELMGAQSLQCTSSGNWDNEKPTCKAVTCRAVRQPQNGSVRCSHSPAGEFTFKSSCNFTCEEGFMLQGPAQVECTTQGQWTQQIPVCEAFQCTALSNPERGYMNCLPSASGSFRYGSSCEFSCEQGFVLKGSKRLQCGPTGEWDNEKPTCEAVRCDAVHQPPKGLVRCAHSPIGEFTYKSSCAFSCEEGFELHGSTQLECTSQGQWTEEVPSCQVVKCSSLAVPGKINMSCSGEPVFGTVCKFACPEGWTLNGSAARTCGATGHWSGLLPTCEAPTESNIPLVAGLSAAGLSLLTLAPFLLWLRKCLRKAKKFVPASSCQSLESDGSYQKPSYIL

SMILES: CC(C)OC(=O)C(C)(C)Oc1ccc(C(=O)c2ccc(Cl)cc2)cc1
- AC50 [1]: 27.3 µM (active)
- outcome [2]: inactive
- outcome [3]: inactive
- AC50 [4]: 32.2 µM (active)
- AC50 [5]: 16.1 µM (active)
- AC50 [6]: 20 µM (active)
- AC50 [7]: 33.5 µM (active)
- outcome [8]: inactive
- outcome [9]: inactive
- AC50 [10]: 29.1 µM (active)
- AC50 [11]: 29.5 µM (active)
- AC50 [12]: 28.9 µM (active)

SMILES: CN(C)CCCN1c2ccccc2Sc2ccc(Cl)cc21
- AC50 [1]: 30.1 µM (active)
- outcome [2]: inactive
- AC50 [3]: 27.8 µM (active)
- AC50 [4]: 29.9 µM (active)
- AC50 [5]: 28.8 µM (active)
- AC50 [13]: 29.5 µM (active)
- AC50 [14]: 28.6 µM (active)
- AC50 [7]: 27.7 µM (active)
- AC50 [9]: 16.4 µM (active)
- AC50 [12]: 28.3 µM (active)
- outcome [15]: inactive

SMILES: CCCCc1nc2cccnc2n1Cc1ccc(-c2ccccc2-c2nnn[nH]2)cc1
- outcome [1]: inactive
- outcome [2]: inactive
- outcome [3]: inactive
- outcome [4]: inactive
- outcome [5]: inactive
- outcome [13]: inactive
- outcome [14]: inactive
- outcome [7]: inactive
- outcome [8]: inactive
- outcome [9]: inactive
- outcome [10]: inactive
- outcome [11]: inactive
- outcome [12]: inactive

SMILES: Cc1cc(Cc2ccc(N)c(C)c2)ccc1N
- outcome [2]: inactive
- outcome [3]: inactive
- outcome [4]: inactive
- outcome [5]: inactive
- outcome [13]: inactive
- outcome [14]: inactive
- AC50 [7]: 5.1 µM (active)
- outcome [8]: inactive
- outcome [9]: inactive
- outcome [10]: inactive
- outcome [11]: inactive
- outcome [12]: inactive
- outcome [16]: inactive

SMILES: Cc1cn([C@H]2C=C[C@@H](CO)O2)c(=O)[nH]c1=O
- outcome [1]: inactive
- outcome [2]: inactive
- outcome [3]: inactive
- outcome [4]: inactive
- outcome [5]: inactive
- outcome [13]: inactive
- outcome [14]: inactive
- outcome [7]: inactive
- outcome [8]: inactive
- outcome [9]: inactive
- outcome [10]: inactive
- outcome [11]: inactive
- outcome [12]: inactive

SMILES: CCCCOC(=O)CCCCC(=O)OCCCC
- outcome [1]: inactive
- outcome [2]: inactive
- outcome [3]: inactive
- outcome [4]: inactive
- outcome [5]: inactive
- outcome [13]: inactive
- outcome [14]: inactive
- outcome [7]: inactive
- outcome [8]: inactive
- outcome [9]: inactive
- outcome [10]: inactive
- outcome [11]: inactive
- outcome [12]: inactive

SMILES: CSc1ccc(Oc2ccc(S(N)(=O)=O)cc2CN(C)C)cc1C
- outcome [1]: inactive
- outcome [2]: inactive
- outcome [3]: inactive
- outcome [4]: inactive
- outcome [5]: inactive
- outcome [13]: inactive
- outcome [14]: inactive
- outcome [7]: inactive
- outcome [8]: inactive
- outcome [9]: inactive
- outcome [10]: inactive
- AC50 [11]: 23.3 µM (active)
- outcome [12]: inactive
- AC50 [17]: 4.8 µM (active)
